15 molecules from PubChem BioAssay (NCI) can be followed below.

“And” between values parts separate entries of the source, which are not always exact repeats. Identical values can stand only once. The panel holds about 83,000 compounds, 20% with a hit somewhere; the sample as a whole holds those more often.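 Compound tested at a single concentration for 48 hours in 96-well plates; a percent growth value below 10 was scored as active.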 A number with no mark means an inactive call. The source made the active and inactive calls.

The test system of this assay is HL-60(TB) leukemia. As to the kind of experiment: NCI-60 one-dose screen, 48 h (100 = growth as untreated, 0 = no growth, -100 = all killed). The settings on record: 10 µM unless noted.
On to `COc1ccc(-c2c(N)n[nH]c2-c2cc(OC)c3c(c2)OCCO3)cc1`, for which the growth is 47.1%. The value for `c1ccc(N2N=C(c3cccc(Nc4ccncc4)c3)CC2c2ccc3c(c2)OCO3)cc1` (stereo not given) was -21.1% (active); that for `Cc1cc2c([nH]1)CSc1cc(S(=O)(=O)c3ccccc3)c(=O)[nH]c1-2` was 27.7% [100 µM]; that for `C#CCn1cnc2c(Nc3cccc(NC(=O)C=C)c3)ncnc21` was 99.6%. The value for `Cc1nc(Nc2ccccn2)sc1C(=O)/C=C/c1ccc(Cl)cc1` was -38.8% (active); that for `OC(c1ccccc1)C(NC(Cc1ccccc1)c1ccccc1)c1ccccc1` (stereo not given) was 112%. Regarding `COc1ccc(C(=O)C(=O)c2ccccc2)cc1`, the growth is 94.2%. The value for `Cc1cc(-c2cc(C)c(N)cc2C)c(C)cc1N` was 90.2%.

In the case of `C=C1C(=O)O[C@H]2[C@H]1CC/C(COC(=O)NCc1ccc(Cn3c(=O)sn(CCI)c3=O)cc1)=C\CC[C@@]1(C)O[C@@H]21`, the growth is 0.649% (active). For `CCCCCCCC/C=C\CCCCCCCCOc1ccccc1CCOP(=O)(O)OCC[N+](C)(C)C`, the growth is -23% (active).

As to `NC(=S)N/N=C(\c1ccc(Br)cc1)C1CC1`, the growth is 65.6% and 64.8%. Regarding `CCNC(=S)NNC(=O)c1cc2ccc1CCc1ccc(cc1)CC2`, the growth is 100%. In the case of `Cc1ncsc1CCO`, the growth is 99.9% and 89.9%. As to `COC(=O)CCC(=O)c1ccccc1`, the growth was 94.7%. As for `CCCCCCN1C(=O)CN=C1Nc1ccc2cc3ccc(NC4=NCC(=O)N4CCCCCC)cc3nc2c1`, the growth is 50.1%.
